Screening data as filed in PubChem.
A647 fluor: qHTS Assay for Spectroscopic Profiling in A647 Spectral Region; AID 592, 2007; 59,000 tested, under 10 active; max dye-equivalent concentration, M; Compound fluorescence, A647 channel (570/671 nm), Tris buffer
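Spectral profiling of library compounds in pH 8.0 Tris: 15 min room-temperature incubation, single ex/em pair (570/671 nm), response normalized to Alexa 647 equivalents.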
Fluorescein autfl: qHTS Assay for Spectroscopic Profiling in Fluorescein Spectral Region; Compound autofluorescence, 480/540 nm, fluorescein-equivalent; stronger effect = higher value; max fluorescein-equivalent concentration, M; 59,000 compounds, 0.91% hits; in the data active means max fluorescein-equivalent concentration above about 10 nM; inconclusive means between about 1.1 nM and that limit
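Read-out is intrinsic compound fluorescence at 480/540 nm (excitation/emission), expressed as dye-equivalent concentration using a fluorescein standard series run on every plate. Compounds sat 15 min at room temperature in 100 mM Tris, pH 8.0.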
Rhodamine fluor: qHTS Assay for Spectroscopic Profiling in Rhodamine Spectral Region; Rhodamine-region fluorescence, 547/598 nm, Tris buffer; stronger effect = higher value; max dye-equivalent concentration, M; 59,000 compounds, 0.05% hits; AID 594, 2007; in the data active means max dye-equivalent concentration above about 11 nM; inconclusive means between about 1.1 nM and that limit
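Steps: pin-transfer compounds into pH 8.0 Tris (100 mM), hold 15 min at room temperature, image with a 547/598 nm filter pair, and convert intensities to rhodamine-equivalent concentration using a six-point on-plate rhodamine series.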
Texas Red fluor: qHTS Assay for Spectroscopic Profiling in Texas Red Spectral Region | Compound fluorescence, Texas Red channel, 547/618 nm; stronger effect = higher value | max dye-equivalent concentration, M | 59,000 compounds, 0.06% hits | AID 587, 2007; in the data active means max dye-equivalent concentration above about 10 nM; inconclusive means between about 1.1 nM and that limit
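qHTS profiling of intrinsic compound fluorescence; 100 mM Tris pH 8.0; 15 min RT; ex 547 / em 618 nm; response expressed as Texas Red dye-equivalent concentration from six-point plate standard.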
A488 fluor: qHTS Assay for Spectroscopic Profiling in A488 Spectral Region; max dye equivalency, M; compound autofluorescence, A488 spectral region, dye equivalency; Compound Type: qHTS ECL - MLSMR; AID 591, 2007; 59,000 compounds, 0.1% hits
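Compounds pin-transferred into 100 mM Tris buffer, pH 8.0, incubated 15 min at room temperature, then imaged with 480 nm excitation/540 nm emission filters. Fluorescence converted to Alexa 488 dye-equivalent concentration via an on-plate six-point A488 standard curve.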
Resorufin autofl: qHTS Assay for Spectroscopic Profiling in Resorufin Spectral Region. Compound fluorescence, resorufin region 547/598 nm, buffer; stronger effect = higher value. max dye-equivalent concentration, M. AID 588, 2007. 59,000 compounds, 0.04% hits
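Dye-equivalent concentration values derive from comparing each well's 547/598 nm fluorescence against resorufin standards included on every plate. Incubation was 15 min at room temperature in 100 mM Tris, pH 8.0.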
Numbers stand for hits; - = inactive; ? = inconclusive; ! = not active in a repeat. Sampled rows, rich in hits. Any-hit rate of the full collection: about 0.95%. Unless noted, how the calls were made is not given here.

SMILES | A647 fluor | Fluorescein autfl | Rhodamine fluor | Texas Red fluor | A488 fluor | Resorufin autofl
O=S(=O)(Cc1ccccc1)N1CCc2ccccc21 | - | 3.4e-08M | 2.1e-08M | 2e-08M | ? | 1.6e-08M
Cn1cc(C2=C(c3ccc(Cl)cc3Cl)C(=O)NC2=O)c2ccccc21 | - | 4.98e-07M | ? | - | 2.72e-08M | ?
O=C(/C=C\c1ccc(O)c(O)c1)O[C@H]1C[C@@](O)(C(=O)O)C[C@H](O)[C@@H]1O | - | - | - | - | - | -
CCOC(=O)COn1c(=O)c(-c2cccs2)[n+]([O-])c2ccccc21 | - | 1.3e-08M | - | - | - | -
O=C1c2cccnc2C(=O)N1Cc1ccc(F)cc1 | - | 8.2e-08M | - | - | ? | -
O=C1CC(/C=C/c2ccco2)=Nc2ccccc2N1 | - | 3.58e-08M | - | ? | ? | -
C=CCOn1c(=O)c(-c2cc3ccccc3o2)[n+]([O-])c2ccccc21 | - | 1.9e-08M | - | - | - | -
O=c1cc(-c2ccc(O)c(O)c2)oc2cc(O[C@@H]3O[C@@H](CO)[C@@H](O)[C@@H](O)[C@H]3O)cc(O)c12 | - | ? | - | - | - | -
CCN(CC)c1ccc2c(c1)C(=O)N(C)C2=O | - | 1.1e-08M | - | ? | - | -
COc1ccc(C(=O)Nc2nc(-c3cccs3)cs2)cc1 | - | ? | - | - | - | -
c1ccc2c(-c3ccncc3)c[nH]c2c1 | - | ? | - | - | - | -
CC(=O)Nc1ccc(S(=O)(=O)Nc2nc3ccccc3nc2Sc2nncn2C)cc1 | - | 1.4e-08M | - | - | - | -
CC(C)(C)c1cc(/C=C(\C#N)C(N)=S)cc(C(C)(C)C)c1O | - | 2.8e-08M | - | - | - | -
Cc1ccc([C@@H]2C3COCC=C3C(C#N)=C(N)C2(C#N)C#N)o1 (some centres not stated) | - | 1.2e-08M | - | - | - | -
O=c1c(-c2cccs2)nc2cnc(Nc3ccccc3)nc2n1C[C@H]1CCCO1 | - | 4.25e-08M | - | - | ? | -
Nc1ncnc2c1ncn2[C@@H]1O[C@@H](COP(=O)(O)OP(=O)(O)OP(=O)(O)OP(=O)(O)OC[C@@H]2O[C@@H](n3cnc4c(N)ncnc43)[C@@H](O)[C@H]2O)[C@H](O)[C@@H]1O | - | - | - | - | - | -
c1ccc(CCNc2ncnc3c2nnn3Cc2ccccc2)cc1 | - | 1.16e-08M | - | - | - | -
Nc1ncn([C@@H]2O[C@@H](CO)[C@@H](O)[C@H]2O)c(=O)n1 | - | - | - | - | - | -
C[C@@H]1C[C@@]2(C)Oc3ccccc3[C@H]3OC[C@]1(COC(=O)Nc1ccccc1)[C@@H](C)[C@@H]32 | - | - | - | ? | - | -
Nc1ncnc2c1ncn2[C@@H]1CCCO1 | - | - | - | - | - | -
O=C1c2ccccc2C(=O)c2c1ccc(N1C(=O)c3ccccc3C1=O)c2-c1c(N2C(=O)c3ccccc3C2=O)ccc2c1C(=O)c1ccccc1C2=O | - | - | - | - | - | -
C[C@H]1C[C@@H]2[C@H]3CCC4=CC(=O)C=C[C@@]4(C)[C@]3(Cl)[C@@H](Cl)C[C@]2(C)[C@]1(O)C(=O)COP(=O)(O)O | - | - | - | - | - | -
C[C@H]1[C@H](C)CC[C@@]2(C(=O)O)CC[C@]3(C)C(=CC[C@H]4[C@@]5(C)C[C@@H](O)[C@H](O)[C@@](C)(CO)[C@@H]5CC[C@@]43C)[C@@H]12 | - | - | - | - | - | -
NCC[C@H]1CCC[C@H](CCN)N1 | - | ? | - | - | - | -
CC1(C)c2ccccc2N2CC(=O)NC21/C=C/c1ccco1 (configuration not stated) | - | ? | - | - | - | -
SMILES | A647 fluor | Fluorescein autfl | Rhodamine fluor | Texas Red fluor | A488 fluor | Resorufin autofl
CC1(C)[C@@H](O)CC[C@@]2(C)[C@H]1CC[C@]1(C)[C@H]2C(=O)C=C2[C@@H]3C[C@@](C)(C(=O)O)CC[C@]3(C)CC[C@@]21C | - | ? | - | - | - | -
CCOC(=O)c1cnc(-n2nc(C)cc2C)nc1NC | - | 1e-08M | - | - | - | -
CCOC(=O)c1cnc(-n2nc(C)cc2C)nc1Nc1ccc(N(C)C)cc1 | - | ? | - | ? | - | -
NC(=O)c1ncn([C@@H]2O[C@@H](CO)[C@@H](O)[C@H]2O)n1 | - | ? | - | ? | - | -
CCOC(=O)CSC1=NC(=O)CS1 | - | 2e-08M | - | - | - | -
CCCN1C[C@@H](CSC)C[C@H]2c3cccc4[nH]cc(c34)C[C@@H]21 | - | ? | - | ? | - | -
COc1cccc(Nc2ncc3nc(-c4cn(C)c5ccccc45)c(=O)n(CCC#N)c3n2)c1 | - | 2.4e-08M | - | - | - | -
CCN1C(=S)SC(=O)C1=C1C=C(C)OC(C)=C1 | - | 1.72e-07M | - | ? | ? | -
CCOc1cc(C2C(C#N)=C(N)OC(C)=C2C(C)=O)cc(Br)c1O (configuration not stated) | - | 1.9e-07M | - | - | 1.2e-08M | -
FC(F)(F)c1nc2ncc(Cl)cc2[nH]1 | - | - | - | - | - | -
COc1c2ccoc2cc2oc(=O)ccc12 | - | - | - | - | - | -
CCOn1c(=O)c(-c2ccc(OC)cc2)[n+]([O-])c2ccccc21 | - | - | - | - | - | -
Cc1nn(-c2ccccc2)c(Cl)c1C1C(C#N)=C(N)OC2=C1C(=O)CCC2 (configuration not stated) | - | ? | - | - | - | -
Oc1ccccc1C(Sc1nc2ccccc2s1)Sc1nc2ccccc2s1 | - | ? | - | - | - | -
COc1nccc(Nc2ccccc2)c1C#N | - | ? | - | ? | - | -
CC(=O)[C@@H]1[C@H]2[C@@H](C(=O)[C@H]3OC[C@H]2O3)[C@@H]2C=Cc3ccccc3N12 | - | 1.1e-08M | - | ? | - | -
CCOC(=O)c1cnc(-n2nc(C)cc2C)nc1N(CC)CC | - | 1.1e-08M | - | - | - | -
COc1ccc(OC)c([C@H]2Nc3ccccc3NC3=C2C(=O)CC(C)(C)C3)c1Br | - | - | - | ? | - | -
OC[C@@H]1O[C@@H](n2cnc3c(NC4CCCC4)ncnc32)[C@@H](O)[C@H]1O | - | ? | - | - | - | -
